Source: PubChem (National Center for Advancing Translational Sciences (NCATS))
Rows were chosen to be rich in hits. Some 3.2% of all compounds tested hit in one or more screens of this group.
RE007 growth inh: qHTS Assay for Inhibitors of the HIV-1 protein Vpr | S. pombe RE007 Vpr strain, BacTiter-Glo ATP luminescence, 24 h | Potency, µM (doses to about 92.2 µM), for inactives: top-dose activity change, negative = less growth, most hits filed as inhibitors | hit rate 0.21% among 360,000; active means well fitted falling curve with a large enough effect; inconclusive means small, poorly fitted or top-dose-only effect; inactive means no such curve, though single readings can be large or run the other way; further: nearly all actives have a fitted effect of over 50% in size
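Fission yeast RE007 carrying one integrated HIV-1 vpr copy, seeded at OD 0.01 in PMG+AL medium with 23 nL pinned compound. Grown 24 h at 30 degrees; viability read by BacTiter-Glo luminescence after 5 min.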
AmpC no deterg: qHTS Inhibitors of AmpC Beta-Lactamase (assay without detergent); AmpC nitrocefin hydrolysis, absorbance 480 nm, 0.0001% Triton; P00811; hit rate 0.52% among 330,000; Potency, µM (highest dose often 57.1 µM), for the others: at the top dose activity change, negative = inhibition, actives largely listed as inhibitors;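 further: plate controls were no compound for no effect and no enzyme for full effect; nearly all actives have a fitted effect of over 20% in size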
Target sequence (P00811 whole entry, looked up): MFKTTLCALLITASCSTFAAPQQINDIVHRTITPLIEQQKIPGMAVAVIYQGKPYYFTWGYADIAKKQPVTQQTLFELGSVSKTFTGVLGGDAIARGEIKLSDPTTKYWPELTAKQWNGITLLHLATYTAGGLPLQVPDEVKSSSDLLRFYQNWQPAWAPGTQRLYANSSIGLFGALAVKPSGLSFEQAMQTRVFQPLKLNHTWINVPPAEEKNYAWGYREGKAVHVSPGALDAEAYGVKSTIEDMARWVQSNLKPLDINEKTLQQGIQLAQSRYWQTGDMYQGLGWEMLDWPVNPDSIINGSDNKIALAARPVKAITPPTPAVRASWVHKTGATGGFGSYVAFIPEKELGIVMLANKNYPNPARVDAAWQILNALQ
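20 mM phosphate pH 7.0 + 0.01% (detergent screen) or 0.0001% Triton X-100; 5.3 nM AmpC reagent; cpd preinc 15 min RT; nitrocefin (800 uM stock) to start; A480 q20 s × 4 min; Activity was normalised to no-enzyme and no-compound control wells.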
AmpC detergent: qHTS Inhibitors of AmpC Beta-Lactamase (assay with detergent). hit rate 0.041% among 370,000. AID 485294, 2010. Potency, µM (doses to about 114 µM), for the others: at the highest dose activity change, negative = inhibition, most hits filed as inhibitors. AmpC hydrolysis of nitrocefin, absorbance 480 nm, 0.01% Triton. P00811;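 further: 0% = no-compound wells and -100% = no-enzyme wells; nearly all actives have a fitted effect of over 25% in size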
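AmpC (5.3 nM in the dispensed reagent) in 20 mM phosphate pH 7.0 with 0.01% (detergent screen) or 0.0001% Triton X-100 was preincubated with compounds for 15 min at room temperature. Nitrocefin was then added from an 800 uM solution, and hydrolysis was followed at 480 nm.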
AMA1-RON2 inh: qHTS for Inhibitors of AMA1-RON; Towards Development of Antimalarial Drug Lead: Primary Screen; AlphaScreen AMA1-biotinylated RON2 peptide binding; Potency, µM (highest dose often 58.2 µM), without a hit: top-dose activity change, negative = inhibition, hits mostly inhibitors; hit rate 0.2% among 360,000;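 further: 0% = vehicle wells and -100% = peptide control; nearly all actives have a fitted effect of over 45% in size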
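AMA1 (3D7) with his tag at 25 nM final met compounds first, then biotinylated RON2 peptide at 25 nM; detection used donor plus acceptor beads, 10 µg/mL apiece, read by AlphaScreen after 30 min at room temperature.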
Sm TGR block: qHTS Assay for the Inhibitors of Schistosoma Mansoni Peroxiredoxins | Schistosoma mansoni thioredoxin glutathione reductase (TGR), Q962Y6 | purified TGR, DTNB reduction, TNB absorbance 405 nm | Potency, µM (doses to about 114 µM), inactives show at the top dose activity change, negative = inhibition, actives largely listed as inhibitors | hit rate 3% among 360,000; further: nearly all actives have a fitted effect of over 60% in size
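Kinetic colorimetric format: TGR-catalysed, NADPH-driven DTNB reduction monitored via TNB absorbance. Enzyme dispensed at 20 nM; compound exposure 15 min at room temperature before reaction start.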
Active calls of the source: *; u = inconclusive; x = not tested or not shown; ! = a repeat was not active; [ ] = another dose, or the depositor's remark. Unless noted, the call rests on the fitted dose curve; in most records, active means well fitted curve in the direction sought with a large enough effect; inconclusive means small, poorly fitted or top-dose-only effect, or another doubt; inactive means no such curve, though single readings can be large; an effect the other way counts as inactive or inconclusive. Unless noted, on the % scale 0 is the no-effect control and ±100 the full control effect; potency means the concentration at half of the fitted maximal effect.

SMILES | RE007 growth inh | AmpC no deterg | AmpC detergent | AMA1-RON2 inh | Sm TGR block
Cc1cccc(NC2=C(NC(=O)c3ccccc3)C(=O)c3ccccc3C2=O)c1 | -20.2% | -29.2% | -11.5% | u | 2.24µM*
NNC(=O)c1[nH]c2ccccc2c1-c1ccccc1 | x | 6.31µM* | -9.7% | 76.8% | 9.5%
COc1ccc(NC(=O)Cn2ccn(-c3ccccc3)c(=O)c2=O)cc1 | x | x | 15.9% | x | -2.8%
O=C(Cn1nc(Cl)nc1Cl)c1ccc2c(c1)OCCO2 | u | -20.8% | u | 42.1% | 20µM*
CCc1ccc(-c2nc3cc(NC(=O)c4ccc(C)c(C)c4)ccc3o2)cc1 | x | x | 4.7% | x | 3.9%
COc1ccc(-c2ccc(CCC(=O)O)n2-c2ccc(Cl)cc2C)cc1 | x | x | 11.4% | x | 39.8µM*
Cc1cc2c(c3oc(=O)c4ccccc4c13)CN(Cc1ccc(F)cc1)CO2 | x | x | 24.6% | x | -2.8%
CC(C)N(C)C1CCN(S(=O)(=O)c2ccc3[nH]c(=O)ccc3c2)CC1 | x | x | 3.7% | x | 50.1µM*
CCSc1oc(-c2ccco2)nc1S(=O)(=O)c1ccc(F)cc1 | 1.4% | -59.7% | -6.1% | 1.4% | 14.1µM*
Cc1ccnc(SC2CC(=O)N(c3ccc(C(C)C)cc3)C2=O)n1 (centres undefined) | 6.1% | 22.8% | 1.3% | -2.3% | u
Cc1ccc(-n2ncc(C(=O)NCCN3CCc4ccccc4C3)c2C2CCN(C(=O)OC(C)(C)C)CC2)c(C)c1 | x | x | 2.8% | x | -0.1%
O=c1cc2oc3cc(O)c(O)cc3c(-c3ccccc3[N+](=O)[O-])c-2cc1O | -18.7% | 1.12µM* | -7.1% | 0.708µM* | -0.9%
c1ccc2[nH]c(CCCc3nc4ccccc4[nH]3)nc2c1 | -3.5% | -39.4% | -6.1% | -16.7% | -12.0%
Cc1ccc(S(=O)(=O)/N=C2\C=C(Nc3ccc(O)cc3)C(=O)c3ccccc32)cc1 | -25.2% | -13.5% | x | 20µM* | x
Clc1ccccc1-c1nnc(COc2ccccc2)o1 | x | x | -2.7% | x | -0.6%
C=CCNC(=S)Nc1ccc(C)c(S(=O)(=O)N2CCCCC2)c1 | 11.3% | -24.7% | -1.0% | -0.4% | 35.5µM*
O=C(Nc1cc(-c2ccccc2)[nH]n1)c1ccc(Cl)cc1 | -15.4% | 7.08µM*! | 0.1% | 23.3% | 1.1%
S=c1[nH]nc(-c2n[nH]c3c2CCC3)n1/N=C/C=C/c1ccco1 | -10.1% | -37.6% | -4.9% | 51.1% | 11.2µM*
O=C1/C(=C/c2cccs2)CCC/C1=C\c1cccs1 | -4.6% | -25.4% | -0.6% | 11.2µM* | -4.3%
Cn1nnc2c(NCc3c(F)cccc3F)ncnc21 | x | x | -0.9% | x | -0.2%
CCOC(=O)[C@H]1[C@H]2COc3ccc(C)cc3[C@@H]2N2C(=O)CN(Cc3ccc(C)cc3)C(=O)[C@@]12C | -19.5% | 180.3% | -9.9% | -7.2% | -10.1%
CCN(CC)CCCn1c(=S)[nH]c2ccc(Cl)cc2c1=O | -10.0% | 0.282µM* | 0.9% | 2.9% | -31.9%
CCCCN1C(=O)c2[nH]nc(-c3ccccc3O)c2C1c1ccc(C(C)(C)C)cc1 (centres undefined) | x | x | 15.5% | x | 8.4%
O=C1c2ccccc2C(Nc2ccccc2F)N1c1cccnc1 (centres undefined) | -4.7% | -28.1% | -9.5% | 4.5% | -27.1%
Cc1ccc(S(=O)(=O)Oc2ccccc2C=C2C(=O)NC(=O)NC2=O)cc1 | 9.5% | x | x | 11.8% | x
SMILES | RE007 growth inh | AmpC no deterg | AmpC detergent | AMA1-RON2 inh | Sm TGR block
CC1CCCC(NC(=O)COC(=O)/C=C/c2ccco2)C1C (centres undefined) | -7.1% | -18.2% | -9.8% | -6.3% | 44.7µM*
C/C=C/C=C\C(=O)Nc1cccc(C2=NOC3(C2)C[C@@H](C(N)=O)N(C(=O)/C(C)=C/C)C3)c1 (some centres undefined) | -11.5% | 74.9% | 0.1% | -15.2% | 2.51µM*
COc1cc(-c2noc(-c3ccc(NCCc4ccccc4)c([N+](=O)[O-])c3)n2)cc(OC)c1OC | x | x | 19.3% | x | -6.1%
CC(=O)c1cccc(NC(=O)c2noc3c2CC(C)CC3)c1 (centres undefined) | x | x | 9.7% | x | 0.0%
CC/C(=C\c1oc2cc3ccccc3cc2[n+]1CC)Nc1ccccc1 | 4.0% | -8.0% | u | -2.7% | 20µM*
O=C(CC(SCc1ccco1)c1ccc(O)cc1)c1cccs1 (centres undefined) | -17.3% | -42.7% | -8.1% | -5.2% | 28.2µM*
Cc1ccc(CNC(=O)CCCOc2cc(=O)n(C)c3ccccc23)o1 | -0.2% | 47.1% | -3.6% | 13.6% | 12.6µM*
CC(C)c1noc(-c2ccccc2OCC(=O)Nc2ccc([N+](=O)[O-])cc2)n1 | x | x | -2.7% | x | -1.0%
N#CC1=C(N)C(C#N)(C#N)[C@H](c2ccncc2)[C@H]2CC3(CC=C12)OCCO3 | 3.5% | -22.2% | u | 9.2% | 79.4µM*
CCn1c(=O)c2sccc2n2c(CCC(=O)Nc3ccc(F)cc3)nnc12 | x | x | -1.9% | x | -0.3%
CCOc1ccc(N2C(=O)S/C(=C\c3ccc(O)c(OC)c3)C2=O)cc1 | 2.9% | -8.9% | 4.6% | -6.3% | -5.5%
c1ccc(-c2cn(C[C@H]3CC[C@@H]([C@@H]4CC[C@H](Cn5cc(-c6ccccn6)nn5)O4)O3)nn2)nc1 | 2.5% | 27.6% | 1.2% | 1µM* | -19.1%
NNC(=O)c1sc2cc(C(F)(F)F)cnc2c1-c1cccs1 | 0.3% | -28.1% | 2.6% | 62.5% | 10.6%
COc1ccc(-c2nnc3ccc(SCC(=O)Nc4cc(C)on4)nn23)cc1 | x | -20.9% | 1.7% | x | 7.0%
COc1ccc(-c2nnc(SCC(=O)NCc3ccco3)n2C)cc1 | 7.8% | -9.6% | -13.8% | 8.6% | 44.7µM*
COC(=O)c1ccc(NC(=O)C(C)N2Cc3ccccc3C2=O)cc1 (centres undefined) | x | x | 4.3% | x | 1.9%
c1ccc(Nc2ccccn2)cc1 | -4.4% | -17.5% | -10.5% | -9.4% | -8.5%
COc1ccc(Cl)cc1NC(=O)CN(C)S(=O)(=O)c1cccs1 | 3.7% | -14.4% | -2.9% | -2.2% | -1.0%
O=C(/C=C/c1cccc(F)c1)N1CCN(c2ccccn2)CC1 | -15.4% | 1.5% | 12.6% | -15.4% | 5.7%
Cc1nnc(SCc2c(Cl)cccc2Cl)n(N)c1=O | 8.1% | -11.6% | 5.3% | -20.9% | 3.9%
